MARV entry inh: blocks Marburg virus binding to or entry into cells. Potency, µM (doses to about 37.8 µM), without a hit: at the top dose activity change, negative = inhibition, most hits filed as inhibitors. AID 540276. Marburg virus pseudotyped entry inhibition, cell reporter. actives 1.8% (n = 300,000); calls by dose curve; tested in HEK293 cells
VACV mCherry inh: vaccinia inhibition (mCherry reporter). AID 720579. Potency, µM (doses to about 36.5 µM), inactives show at the top dose activity change, negative = inhibition, hits mostly inhibitors. Vaccinia virus mCherry reporter infection, fluorescence. actives 0.63% (n = 310,000); calls by dose curve; tested in A549 cells; further: nearly all actives have a fitted effect of over 35% in size
VACV Venus inh: vaccinia inhibition (Venus reporter). Vaccinia virus Venus reporter expression, fluorescence. Potency, µM (doses to about 36.5 µM), for inactives: top-dose activity change, negative = inhibition, hits mostly inhibitors. actives 0.46% (n = 330,000). AID 720580; calls by dose curve; tested in A549 cells; further: nearly all actives have a fitted effect of over 30% in size
LASV entry inh: Lassa virus entry inhibition. Potency, µM (doses to about 37.9 µM), for the others: at the top dose activity change, negative = inhibition, actives largely listed as inhibitors. AID 540256. actives 1.2% (n = 300,000). Lassa virus pseudotype entry inhibition, cell reporter; calls by dose curve; tested in HEK293 cells; further: nearly all actives have a fitted effect of over 50% in size
* marks the source's active call; other numbers are inactive results; i = inactive; ? = inconclusive; . = no result shown; ! = a repeat was not active; [ ] = remark or other dose. Most compounds without a hit are left out; they make up all but 2.5% or so of the library. On the % scale 0 is the no-effect control and ±100 the full control effect; potency means the concentration at half of the fitted maximal effect.

SMILES	MARV entry inh	VACV mCherry inh	VACV Venus inh	LASV entry inh
CCCn1c(NC(=O)c2cccc(S(=O)(=O)N3CCCC3)c2)nc2ccccc21	6.5µM*	.	.	?
COC(=O)COc1cccc(NC(=O)c2ccc(Cl)cc2)c1	?	3%	-7%	1%
Cc1nc(Nc2nc(-c3ccccc3)cc(=O)[nH]2)nc2ccccc12	?	10µM*	10µM*	?
Nc1ccc(Oc2ccccc2-c2ccccc2)cc1	5.6µM*	-23%	-19%	5.6µM*
CC1(C)N=C(N)N=C(N)N1c1ccc(CCCCc2ccccc2)cc1	.	3.2µM*	?	.
O=C(CCCc1nc2ccccc2s1)N1CCN(c2ccccc2)CC1	?	i	-10%	10%
O=C(c1cccc(F)c1F)N1CCOc2ccc(CN3CCN(Cc4ccccn4)CC3)cc2C1	.	-15%	-11%	.
O=C(Nc1nc2n(n1)C(c1ccc(F)cc1)C=C(c1ccc(Cl)cc1)N2)c1ccc([N+](=O)[O-])cc1 (stereo not given)	2.8µM*	-29%	-29%	?
COc1ccc(Nc2nc(N3CCN(C)CC3)nc3ccccc23)c(OC)c1	.	-17%	?	.
O=C(NC(Nc1ncc(S(=O)(=O)c2ccc([N+](=O)[O-])cc2)s1)(C(F)(F)F)C(F)(F)F)c1ccc(Cl)cc1	3.2µM*	18µM*	?	?
Cc1ccsc1-c1nc(CN(C)C(C2CC2)C2CC2)c(C)o1	8.9µM*	-4%	-18%	-8%[46.1 µM]
Cc1cccc(N(C(=O)CCC(=O)Nc2nccs2)C(C(=O)NC(C)(C)C)c2ccc(O)cc2)c1 (stereo not given)	2.8µM*	i	-8%	?
Clc1cccc(N2CCN(c3ncnc4c3nc3n4CCCCC3)CC2)c1	2.8µM*	?	-21%	?
CCc1cc[n+](CC(=O)c2ccc(F)cc2)cc1C(=O)O	.	-16%	-10%	.
CCN(C(=O)CSc1nc2ccccc2nc1Cc1ccc(F)cc1)c1cccc(C)c1	.	-7%	-9%	?
Oc1ccccc1C(Nc1nccs1)c1ccc2cccnc2c1O (stereo not given)	12µM*	8.9µM*	?	7.3µM*
CCCCCCCc1cc2ccccc2c2c(C(C)=O)c(-c3ccccc3)c(C(=O)OC)n12	-16%[14.2 µM]	.	.	?
O=C(O)C1CCCCC1SC1=C([S+](=O)([O-])NC2CCCCC2)CCCC1 (stereo not given)	9%[14.2 µM]	.	.	.
O=C(/C=C/c1ccccc1)NC(NC(=S)Nc1cccc(Cl)c1)C(Cl)(Cl)Cl (stereo not given)	?	.	.	9.2µM*
CC(=O)CCC1C2C(O)C(C(C)C)C(OC(=O)/C=C/c3ccccc3)CC12C (stereo not given)	.	6%	-2%	.
O=C1CC(c2ccc(Cl)c([N+](=O)[O-])c2)c2ccc3ccccc3c2N1 (stereo not given)	?	11µM*	?	?
CCSc1nsc(NC(=O)Nc2ccccc2F)n1	?	-20%	-29%	?
CC1=NN(c2nc(-c3ccc(C)cc3)cs2)C(=O)C1N=Nc1ccc2ccccc2c1 (stereo not given)	23%	.	14%	3%
CN(c1ccc(OCC(=O)Nc2ccccc2C(=O)O)cc1)S(=O)(=O)c1ccc(Cl)cc1	3.5µM*	i	-7%	3.2µM*
CCOc1ccc(N(CC(=O)N2CCCCCC2)S(=O)(=O)c2ccc(C)cc2)cc1	-50%	-3%	-1%	3.5µM*
SMILES	MARV entry inh	VACV mCherry inh	VACV Venus inh	LASV entry inh
C[C@H](NC(=O)OC(C)(C)C)C(=O)c1ccco1	.	i	-18%	.
Cc1cc(/C=C(/C#N)c2nc3ccccc3[nH]2)c(C)n1-c1cccc([N+](=O)[O-])c1	?	.	?	10µM*
CCn1nc(/C=C/c2ccccc2)nc2c(=O)n(C)c(=O)nc1-2	0.71µM*	2.5µM*	2.8µM*	7.9µM*
NC(=S)NN=C1CCCCCCCC1	-1%	?	?	-8%
CN(C)c1ccc(/C=C/c2ccnc3ccccc23)cc1Cl	.	-4%	-18%	.
COC(=O)C1=C(C)N(Cc2ccccc2)C(=O)NC1CCc1ccccc1 (stereo not given)	23%[14.2 µM]	.	.	.
COc1ccc(CNC(=O)c2ccc3c(c2)nc2n3CCCCC2)cc1	.	-8%	-2%	?
Cn1c(/C=C/c2cccc(Br)c2)nc2ccccc2c1=O	10µM*	-27%	?	?
CS(=O)(=O)N1CCCC(c2nc(-c3ccc(S(=O)(=O)NCc4ccccc4)cc3)no2)C1 (stereo not given)	0.13µM*!	.	.	?
O=C(NCCc1c[nH]c2ccccc12)C(=O)NCC(c1cccnc1)N1CCN(c2ccccc2)CC1 (stereo not given)	-55%	16µM*	?	?
COc1ccc(C)cc1S(=O)(=O)N(CC(=O)NCc1ccc(Cl)cc1)Cc1ccccc1	23µM*	-18%	?	-25%[14.3 µM]
CCN(CC)C1=N/C(=C\c2ccc(OC)cc2)C(=O)N1c1ccccc1	?	?	14%	0.89µM*
COC1=C(c2ccccc2)C(=O)c2ccccc2C1=O	4%	-24%	-8%	-17%
O=C(N/N=C\c1c(O)ccc2ccccc12)c1cncc(Br)c1	?	?	-21%	?
CCCCn1c(=N)n(CC(O)c2ccccc2)c2ccccc21 (stereo not given)	13µM*	-12%	-14%	?
